The entries come from a sample that favours hits as a whole.
HBB splicing: modulators of hemoglobin beta chain splicing. HBB splicing reporter cell assay, activation; EGFP reporter with mutant IVS2-654 intron; response scale: normalised to 500 nM splice-correcting PNA. Potency, µM (highest dose often 46.1 µM), inactives show at the highest dose activation, usual class: activators. 65,000 compounds, 0.06% hits; further: potency means the concentration at half of the fitted maximal effect; 0% is about no effect
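Compounds were applied for 2 days to HeLa EGFP-654 cells, 500/well in Optimem with 2% FCS. The reporter's EGFP is disrupted by mis-splicing of beta-globin intron IVS2-654. Readout: summed well GFP fluorescence from 488 nm laser scanning; reference was 500 nM antisense […] 654 PNA.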
CRE-bla Fsk: alters forskolin-stimulated CRE reporter signaling in CHO cells | CHO CRE-bla reporter (cAMP response element driving beta-lactamase), forskolin EC10, beta-lactamase ratio | Potency, µM (highest dose often 38.2 µM), without a hit: at the highest dose activity change, negative = inhibition, hits mostly activators | 71,000 compounds, 2.5% hits | AID 662; active means well fitted activation curve with a large enough effect in the signal ratio, with a control signal flat, not every such curve was filed as active; inconclusive means small, poorly fitted or top-dose-only effect, or effect the other way, or a change in a side signal; the % refers to the signal ratio; further: potency means the concentration at half of the fitted maximal effect; % of control where 0% means no effect
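Using CellSensor CRE-bla CHO cells in Opti-MEM with 0.5% dialyzed FBS, compounds were titrated with EC10 NKH 477 for 3 h at 37 °C. CCF4 ratio (460/530 nm) gave %Activity; AC50 derived.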
Peg3 imprint: induces erasure of genomic imprints in mouse ES cells | mouse ES Peg3-LacZ reporter, beta-gal luminescence, 40 h | Potency, µM (highest dose often 60.7 µM), without a hit: at the top dose activity change, positive = activation, usual class: activators | 110,000 compounds, 0.02% hits | AID 1948; further: potency means the concentration at half of the fitted maximal effect
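Imprint erasure is scored as LacZ activity from the silenced maternal Peg3 allele in feeder-free female ES cells cultured 40 h with LIF. Luminescence is normalized to in-plate negative controls and fitted to the Hill equation.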
Epigenetic mod: epigenetic modulators derepressing GFP locus in mouse cells. mouse C127i GFP locus derepression, cytometry, 30 h. Potency, µM (doses to about 46.1 µM), for inactives: at the top dose GFP derepression (activation). 68,000 compounds, 0.09% hits. AID 597; further: % of control where 0% means no effect
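Derepression screen: silenced CMV-GFP reporter in murine C127i cells, 30 h compound incubation at 37 C, washed cells imaged by laser-scanning cytometer to enumerate GFP-expressing objects of 20 to 120 um.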
IkB signaling: IkB pathway inhibition in ABC-DLBCL cells; ABC-DLBCL IkBa-CBG/CBR dual luciferase ratio, 4 h; response scale: scaled: untreated 0%, proteasome inhibitor 100%; Potency, µM (highest dose often 57.1 µM), inactives show at the top dose IkBa stabilization activation; 110,000 compounds, 0.04% hits; active means well fitted curve in the direction sought with a large enough effect in the signal ratio, not every such curve was filed as active; inconclusive means small, poorly fitted or top-dose-only effect, or a change in a side signal; the % refers to the signal ratio;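 further: potency means the concentration at half of the fitted maximal effect; the direction sought is a rising ratio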
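In this assay, an IκBα–CBG68 fusion accumulates when IKK-driven degradation is blocked; native CBR normalizes for cell number. OCI-Ly3 cells were treated 4 h with compound and doxycycline, then green and red light read after Chroma-Glo addition.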
Active calls of the source: *; ? = inconclusive; / = no result given; [ ] = dose if it differs, or a comment. Unless noted, the call rests on the fitted dose curve; in most records, active means well fitted curve in the direction sought with a large enough effect; inconclusive means small, poorly fitted or top-dose-only effect, or another doubt; inactive means no such curve, though single readings can be large; an effect the other way counts as inactive or inconclusive.

SMILES | HBB splicing | CRE-bla Fsk | Peg3 imprint | Epigenetic mod | IkB signaling
Cc1c(CN(C)C)c2c(n1C)C(=O)c1ccc(Br)cc1-2 | 0% | 3.2µM* | -8% | -1% | 1%
COc1ccc(CNCc2c(C(=O)O)c(C)n(Cc3ccccc3C)c2C)c(OC)c1 | / | / | -6%[10.9 µM] | / | 3%
Cc1cccc(OCc2nnc(SCC(=O)N(C(C)C)C(C)C)n2Cc2ccco2)c1C | 0%[57.5 µM] | 13µM* | -12% | 2% | ?
COc1cc2cc(C(c3nnnn3C3CCCCC3)N(C)C3CCCCC3)c(=O)[nH]c2cc1OC (centres undefined) | 0%[57.5 µM] | 13µM* | -13% | -2% | ?
CCc1cc2ccccc2nc1SCC(=O)Nc1cc(C)on1 | / | 14% | -5% | -1% | -1%
COCc1cc(C)nc(N2CCOCC2)c1C#N | 1% | 14% | -2% | / | -2%
Cc1ccc(-c2nc3cc(C(C)C)ccc3o2)cc1NC(=O)c1cc([N+](=O)[O-])ccc1N1CCOCC1 | / | / | 5%[10.9 µM] | / | ?
Cc1cccc(Cn2cnc3c(nnn3Cc3ccccc3F)c2=O)c1 | 1% | 1.3µM* | -14% | -2% | 1%
COc1cc(-c2nnc3sc(-c4cccs4)nn23)cc(OC)c1OC | 1%[1.84 µM] | 1.6µM* | -7% | -2% | 3%
C=CCn1c(SCc2c(C)noc2C)nc2cc(C(=O)O)ccc2c1=O | 3%[57.5 µM] | ? | 4% | -2% | 7%
CCC1(O)CC2CN(CCc3c([nH]c4ccccc34)[C@@](C(=O)OC)(c3cc4c(cc3OC)N(C=O)C3[C@]45CCN4CC=C[C@@](CC)([C@@H](OC(C)=O)[C@]3(O)C(=O)OC)[C@H]45)C2)C1 (some centres undefined) | / | / | -22% | / | /
CCCc1nc(N)c(C#N)c(N)c1C#N | 3%[0.369 µM] | 5µM* | 3% | 0% | -3%
CNc1nc2sc3c(c2c(=O)n1C)CC(C)(C)SC3 | 4% | 13µM* | 6% | 5% | -2%
CC(=O)CSc1ncnc2c1oc1ccccc12 | -1%[0.369 µM] | 4µM* | -13% | 0% | -3%
O=C(c1ccc2c(c1)N(Cc1ccccc1F)C(=O)c1ccccc1S2(=O)=O)N1CCN(c2ccccn2)CC1 | / | / | 6%[10.9 µM] | / | ?
O=C(Cn1ccc2cc(S(=O)(=O)N3CCCCC3)ccc21)NCCc1ccccc1Cl | / | / | -6%[10.9 µM] | / | -1%
Cc1c(CC(=O)NCc2ccc(F)cc2)c(=O)oc2cc(O)c(Cl)cc12 | / | / | -10%[10.9 µM] | / | ?
CN(Cc1ccccc1)c1nc2c(c(=O)[nH]c(=O)n2C)n1CCOc1ccccc1 | -2%[57.5 µM] | 5µM* | ? | 0% | -1%
COc1ccc(-c2noc(CSc3nnc(Cc4ccccc4)n3-c3ccc(F)cc3)n2)cc1 | / | / | -9%[10.9 µM] | / | ?
CSc1ncnc2nc[nH]c12 | 0% | 13µM* | -33% | / | 1%
CCn1c(SCC(=O)Nc2nc3ccc(OC)cc3s2)nc2c1c(=O)n(C)c(=O)n2C | 1% | 2µM* | -17% | -3% | ?
CCCn1c(=NC(C)=O)c(C#N)cc2c(=O)n3cccc(C)c3nc21 | -1%[0.369 µM] | 2.5µM* | 10% | 2% | -2%
CCOC(=O)c1c(S(=O)(=O)NCC(=O)Nc2cccc(SC)c2)c(C)n(C)c1C | / | / | -14%[10.9 µM] | / | -3%
O=C(CSc1ncnc2c1oc1ccccc12)Nc1cccc(Cl)c1 | -3%[1.84 µM] | ? | -17% | -2% | 1%
COc1ccc(C(NC(C)=O)c2ccc3cccnc3c2O)c(OC)c1 (centres undefined) | -2% | -7% | -29% | 13µM* | 6%
SMILES | HBB splicing | CRE-bla Fsk | Peg3 imprint | Epigenetic mod | IkB signaling
Cc1c(C(=O)OCC(C)C)[nH]c2c1C(=O)CC(c1ccco1)C2 (centres undefined) | -2% | 1.6µM* | -30% | -3% | ?
COc1ccc(-n2c(=O)c3c4c(sc3n(Cc3cc(=O)n5c(C)cccc5n3)c2=O)CCC4)c(OC)c1 | / | / | -4%[10.9 µM] | / | ?
CCOC(=O)c1c(C)nc2c3ccccc3ccn12 | -1% | 7.9µM* | -61% | -3% | -1%
COCCn1c(=O)c(-c2cccs2)nc2cnc(Oc3ccc(OC)cc3)nc21 | 0% | 10µM* | / | 0%[9.22 µM] | -1%[11.4 µM]
Cc1ccc(C)c(-n2nnc(-c3nc(-c4ccccc4C)no3)c2C)c1 | / | / | 21%[10.9 µM] | / | -2%
O=C(Cc1ccccc1)Nc1nc2ccccc2[nH]1 | 0%[57.5 µM] | -15% | -2% | -2% | ?
CCn1cc(C(=O)OCc2ccc(F)cc2)c(=O)c2ccc(C)nc21 | 0% | 13µM* | 3% | 7% | -1%
Cc1cc(NC(=O)CSc2nc(-c3ccccc3F)nc3c2c(=O)n(C)c(=O)n3C)no1 | / | / | 11%[10.9 µM] | / | -4%

Compound activity: PubChem, National Center for Advancing Translational Sciences (NCATS)
